Tests used:
Assay in all cases: PBM binding z-score (relative to random genomic background probes); higher = stronger binding; sequences stand for … in GC…GCGATTGACAGCGTAGAATGAAGG
[1] = tested on: PPARg:RXRa DBDmut IVT, anti-RXR (DBD mutation: RXRa K156A/R161A, NR concentration 270 nM, RXRa partner concentration 90 nM)
In short: (§1)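 Scanned fluorescence from custom Agilent 4×180K protein-binding microarrays was regression-normalized. Binding z-scores use random background probes as reference. Ligand-free nuclear receptor dimers were incubated on the arrays for 1 h and detected with antibodies against each partner (one per run).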

[2] = tested on: PPARg:RXRa IVT, anti-PPARg (NR concentration 270 nM, RXRa partner concentration 90 nM)
In short: as §1

[3] = tested on: PPARg DBDmut:RXRa IVT, anti-PPARg (DBD mutation: PPARg1 K132A/R137A, NR concentration 270 nM, RXRa partner concentration 90 nM)
In short: as §1

[4] = tested on: PPARg DBDmut IVT, anti-PPARg (DBD mutation: PPARg1 K132A/R137A, NR concentration 270 nM)
In short: as §1

[5] = tested on: PPARg homodimer (NR concentration 180 nM)
In short: as §1

[6] = tested on: PXR:RXRa (NR concentration 270 nM, RXRa partner concentration 90 nM)
In short: as §1

[7] = tested on: PXR homodimer (NR concentration 270 nM)
In short: as §1

[8] = tested on: RARa:RXR (NR concentration 270 nM, RXRa partner concentration 90 nM)
In short: as §1

[9] = tested on: RARa homodimer (NR concentration 270 nM)
In short: as §1

[10] = tested on: RARb:RXRa (NR concentration 270 nM, RXRa partner concentration 90 nM)
In short: as §1

[11] = tested on: RARb homodimer (NR concentration 270 nM)
In short: as §1

[12] = tested on: RARg:RXRa (NR concentration 270 nM, RXRa partner concentration 90 nM)
In short: as §1

[13] = tested on: RARg homodimer (NR concentration 270 nM)
In short: as §1

[14] = tested on: RXRa DBDmut IVT, anti-RXR (DBD mutation: RXRa K156A/R161A, NR concentration 90 nM)
In short: as §1

[15] = tested on: RXRa homodimer (NR concentration 180 nM)
In short: as §1

[16] = tested on: THRa:RXRa (NR concentration 90 nM, RXRa partner concentration 90 nM)
In short: as §1

[17] = tested on: THRa homodimer (NR concentration 90 nM)
In short: as §1

[18] = tested on: VDR homodimer (NR concentration 270 nM)
In short: as §1

| Sequence | PBM binding z-score [1] | PBM binding z-score [2] | PBM binding z-score [3] | PBM binding z-score [4] | PBM binding z-score [5] | PBM binding z-score [6] | PBM binding z-score [7] | PBM binding z-score [8] | PBM binding z-score [9] | PBM binding z-score [10] | PBM binding z-score [11] | PBM binding z-score [12] | PBM binding z-score [13] | PBM binding z-score [14] | PBM binding z-score [15] | PBM binding z-score [16] | PBM binding z-score [17] | PBM binding z-score [18] |
| --- | --- | --- | --- | --- | --- | --- | --- | --- | --- | --- | --- | --- | --- | --- | --- | --- | --- | --- |
| CCTACTGGGCCATAAAGGTCATTGATGCCGATAA | 3.2 | 4.78 | -0.0892 | 0.0735 | 1.94 | 4.87 | 2.7 | 4.9 | 0.376 | 3.89 | 4.17 | 4.52 | 3.88 | 0.623 | 4.73 | 3.05 | 0.441 | 2.92 |
| CTTGCTAGGTCAATGGTCAGCTAAAGCAGCTCGC | 5.14 | 4.93 | -0.161 | 0.902 | 0.936 | 0.794 | -0.623 | 1.83 | -0.394 | 3.79 | 2.82 | 3.48 | 4.68 | 1.61 | 2.34 | 2.13 | 0.43 | -0.158 |
| AGAACGAAGGCACGCTGAGTTGATAGCAGAGTAG | -0.47 | -0.214 | -0.0465 | -0.623 | -1.17 | -0.449 | -0.696 | -0.468 | -0.886 | -0.566 | -0.785 | -0.198 | 0.0507 | -0.345 | 0.0315 | -0.717 | -1.12 | -0.212 |
| CGTCCAGGGTCAGCAGGTCAGTGAAAGCGACGTG | 1.76 | 3.07 | -0.496 | -0.836 | 2.79 | 3.35 | 0.0152 | 4.85 | 0.53 | 4.69 | 4.51 | 6.01 | 5.75 | 1.59 | 5.4 | 3.61 | 1.32 | 1.25 |
| TAGCCTAGGTCATGCGGACCAGTATAGTGTCGGC | 1.69 | 2.81 | -0.0719 | -0.526 | 0.843 | 1.31 | -0.745 | 2.2 | -0.507 | 3.65 | 2.76 | 3.99 | 4.25 | 0.668 | 3.05 | 2.84 | 1.12 | -0.0352 |
| GTACCAAGGTGAATAGGTCGGTGATGAGTAGGCG | 1.48 | 2.82 | -0.0174 | 0.489 | 0.98 | 0.296 | 0.0352 | 1.02 | 0.441 | 1.86 | 1.58 | 1.83 | 1.21 | -0.398 | 1.14 | 1.57 | 0.522 | 0.177 |
| CTCGAAAGGTCGTGCGCAGGTGAGTATACCAAAC | 0.325 | 2.29 | 0.196 | 0.413 | 1.83 | 3.65 | -0.0048 | 4.48 | 0.0809 | 4.19 | 2.93 | 5.81 | 3.83 | 1.76 | 5.1 | 3.58 | 0.11 | 0.912 |
| ATATGTAGGTGACATCCGGGTCATTCAGGCTATG | 7.69 | 8.07 | 4.09 | 3.49 | 3.11 | 3.52 | 2.13 | 3.62 | -0.0147 | 2.14 | 2.79 | 3.31 | 1.95 | 0.715 | 3.03 | 3.53 | 2.11 | 2.66 |
| ATTTCTAGGTAAAGATAGTTCAGTGAATGCAAAT | 4.34 | 3.44 | 1.56 | 1.86 | 1.56 | 1.08 | 1.16 | 0.625 | 1.49 | 0.8 | 0.935 | 0.671 | 0.813 | 0.38 | 0.418 | 1.02 | 0.00694 | 0.94 |
| TTATATAGGTAAATGCTAGGTGAAAGTCCGATCT | 6.27 | 5.32 | 1.86 | 2.12 | 1.28 | 0.481 | 0.535 | 0.686 | 1.58 | 0.351 | 0.66 | 0.442 | 0.423 | 0.585 | 0.781 | 1.62 | 0.619 | 0.705 |
| CTACCACGGTGAACAAGGTCGTTGATTACTATTC | 0.771 | 0.788 | -0.025 | -0.267 | 0.744 | 1.44 | 1.01 | 1.15 | 0.251 | 0.76 | 1.3 | 0.591 | 0.651 | 1.04 | 0.823 | 1.93 | 1.4 | 2.12 |
| CGTCCAAGGTCATAGGACGTCAGTGAAGACAGAT | 2.61 | 3.41 | 0.547 | 0.692 | 1.99 | 4.09 | 1.1 | 4.61 | 1.29 | 4.77 | 3.37 | 5.58 | 5.4 | 3.74 | 5.36 | 3.83 | 2.24 | 3.01 |
| AGAATGAGGTTATACGTAGATGAGGGAAGAAAGT | 3.97 | 2.32 | 1.45 | 0.893 | 1.18 | 1.18 | 0.759 | 1.96 | 0.66 | 1.57 | 0.964 | 1.74 | 1.17 | 1.8 | 2.24 | 2.26 | 0.843 | 0.924 |
| TGAATGAGGTTATTAGATCAGGGAACGTTGCAAA | 2.05 | 2.98 | 1.48 | 0.859 | 0.948 | 0.902 | 0.241 | 1.43 | 0.496 | 1.24 | 0.387 | 1.36 | 0.893 | 1.46 | 1.66 | 2 | 0.756 | 0.942 |
| TCTGCTAGATCAACGATGGTCAGCTAATCTGCTA | 0.608 | -0.401 | -0.179 | -0.566 | -1.56 | -0.434 | -1.18 | -0.57 | -1.3 | -0.346 | -0.588 | -0.514 | -0.512 | -0.127 | -0.276 | -0.945 | -1.71 | -1.45 |
